# Assay results from ChEMBL document CHEMBL3988442, “University of Dundee, Small-Polar-MMV Screening Library” (2021).
# Experiments:
# [1] = molecular target: T1, Aspartate--tRNA(Asp/Asn) ligase (Mycobacterium tuberculosis (strain ATCC 25618 / H37Rv)) (UniProt P9WFW3); experiment: Assay for Asp RNA synthetase-1 from Mycobacterium tuberculosis; type: functional; design: scale not given: direction of the effect not stated beside the values; conditions: 30 µM; further: in the data most compounds retested in dose-response had high values
# T1 sequence (whole entry): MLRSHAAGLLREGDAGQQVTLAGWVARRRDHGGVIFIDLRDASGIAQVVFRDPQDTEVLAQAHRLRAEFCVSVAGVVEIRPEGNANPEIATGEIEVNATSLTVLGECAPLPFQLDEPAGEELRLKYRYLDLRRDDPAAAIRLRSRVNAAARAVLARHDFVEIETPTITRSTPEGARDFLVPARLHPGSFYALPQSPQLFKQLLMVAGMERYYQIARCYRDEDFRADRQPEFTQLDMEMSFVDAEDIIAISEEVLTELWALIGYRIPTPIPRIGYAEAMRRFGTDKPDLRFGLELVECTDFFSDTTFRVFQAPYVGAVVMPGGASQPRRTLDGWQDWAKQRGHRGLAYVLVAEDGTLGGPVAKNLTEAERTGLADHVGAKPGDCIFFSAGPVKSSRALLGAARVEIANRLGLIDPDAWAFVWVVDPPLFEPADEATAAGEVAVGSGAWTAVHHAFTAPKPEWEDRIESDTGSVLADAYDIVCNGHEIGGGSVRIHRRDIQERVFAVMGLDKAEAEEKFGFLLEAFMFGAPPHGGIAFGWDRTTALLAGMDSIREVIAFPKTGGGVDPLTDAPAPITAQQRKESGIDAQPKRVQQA
# [2] = molecular target: Shiga toxin 2 (Escherichia coli O157:H7) (UniProt P09385+P09386); experiment: E. coli 0.157:H7 Shiga Toxin SOP - stx2 screening assay; type: functional; design: scale not given: direction of the effect not stated beside the values; conditions: 30 µM
Structure (SMILES),Percent Effect [1],Percent Effect [2]
CN(C)CC(=O)N1CCOCC2(C1)CN(c1ccccc1)C(=O)CO2 (configuration not stated),3.93%,-23.2%
Cc1ccc(C(=O)N2C[C@@H](OCC3CCOCC3)[C@H]3OCCC[C@H]32)o1,-0.93%,-15.3%
N#Cc1ccc(OCCN2CCc3c(ncn3C3CC3)C2)cc1,1.24%,-40.3%
Cc1nc(C2CCCN(C(=O)c3ccc(Cn4cccn4)o3)C2)no1 (configuration not stated),-5.64%,12.3%
CC(C)NC(=O)N1CCC(n2ccc(C(F)(F)F)n2)CC1,-2.88%,-0.886%
CN(c1ccc(C(C)(C)C)cc1)S(=O)(=O)c1cc(C(=O)O)cs1,1.85%,12.9%
Cc1nnc2n1CCN(CCC(=O)Nc1sccc1C#N)C2,1.26%,22.9%
Cc1csc2c(N3CCC(NCCCc4ccncc4)CC3)ncnc12,8.8%,-69.6%
Cc1oncc1C(=O)N1CCC2(C1)CN(c1cccnc1)C(=O)CN2C (configuration not stated),-6.17%,-13.7%
N#Cc1ccc(N2CCCN(C(=O)CC3CCCO3)CC2)cc1 (configuration not stated),4.84%,11.8%
Cc1nnc(N2C[C@H](C(=O)NCC3CC3)[C@@H]3CCO[C@@H]3C2)s1,-0.219%,-6.05%
CN(C)C(=O)Cc1nc(CN2CCOC(Cn3cccn3)C2)cs1 (configuration not stated),-3.5%,-20.8%
CCc1ccc(CN2C[C@@H]3OCCN(c4ccnc(N(C)C)n4)[C@@H]3C2)o1,-6.22%,-25.6%
CC(C)(C)c1ncc(C(=O)NCCNC(=O)c2ccccc2)s1,1.94%,36.9%
COCCN1C[C@@H](C)[C@@]2(COCCN(C(=O)c3cnc(C)cn3)C2)C1,-1.78%,-19.1%
Cc1noc(Cl)c1CC(=O)N1CCCC(n2cccn2)C1 (configuration not stated),2.08%,32.6%
